The results in this text go back to PubChem BioAssay AID1851 (National Center for Advancing Translational Sciences (NCATS), 2009).

The structures appear in SMILES notation. Where “and” joins values, the source holds several entries; their conditions need not be identical. Equal entries are not always repeated. About 5,800 (36%) of roughly 16,000 compounds were called active. Another 23% or so got no clear call; they are omitted. The list shows a part of the results. A number with no mark means an inactive call. Calls come from the whole dose curve; as a rule, active = well fitted curve in the direction sought with a large enough effect; inconclusive = small, poorly fitted or top-dose-only effect, or effect the other way; inactive = no such curve, though single readings can be large or run the other way.
% is set by controls: 0 for no effect and ±100 for the full control effect.

The test deals with Cytochrome P450 2C19 (Homo sapiens) (UniProt P33261). Description: Cytochrome panel assay with activity outcomes. The settings on record: recombinant CYP, pro-luciferin dealkylation, luminescence, p450-cyp2c19; series mostly up to 57.1 µM.
Sequence of Cytochrome P450 2C19 (Homo sapiens) (P33261 whole entry, looked up): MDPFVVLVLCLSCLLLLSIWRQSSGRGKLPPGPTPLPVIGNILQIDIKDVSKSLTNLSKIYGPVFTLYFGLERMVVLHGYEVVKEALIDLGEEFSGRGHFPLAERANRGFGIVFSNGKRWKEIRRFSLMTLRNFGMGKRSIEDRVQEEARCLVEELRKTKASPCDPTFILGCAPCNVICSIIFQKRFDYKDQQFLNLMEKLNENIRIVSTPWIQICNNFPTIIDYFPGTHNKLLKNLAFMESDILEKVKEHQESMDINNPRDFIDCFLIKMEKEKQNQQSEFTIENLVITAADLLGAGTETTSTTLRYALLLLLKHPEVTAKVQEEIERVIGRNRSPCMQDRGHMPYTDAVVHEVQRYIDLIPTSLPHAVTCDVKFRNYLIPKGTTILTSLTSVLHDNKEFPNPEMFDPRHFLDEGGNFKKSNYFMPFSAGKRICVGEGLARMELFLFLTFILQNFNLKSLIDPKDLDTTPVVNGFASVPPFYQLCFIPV
A word on the AC50: it is the midpoint of the concentration-response curve, whichever way the signal moves. In the case of `CCc1ccccc1N1C(=O)c2cccc3c(N4CCOCC4)c([N+](=O)[O-])cc(c23)C1=O`, the AC50 is 3.98 µM (active). As for `CC(C)(C)NS(=O)(=O)c1ccc(NC(=O)C(Sc2ccccc2)c2ccccc2)cc1` (configuration not stated), the AC50 is 3.55 µM (active).

For the compound `CCC1OC23CCCCC2C(C#N)(C(=N)O3)C1(C#N)C#N` (configuration not stated), the AC50 was 17.8 µM (active). The same measure, in the same setting: for `CCCCn1c(SCc2c(C)noc2C)nc2cc(S(N)(=O)=O)ccc21` the value was 14.1 µM (active); for `O=C(O)CN(CCN(CC(=O)O)CC(=O)O)CCN(CC(=O)O)CC(=O)O`, “inactive”. On the same count and under the same terms, for `Cc1cc(N)n2ncc(-c3ccc(Cl)cc3)c2n1` the value was 15.8 µM (active). On to `O=C(c1cccc(F)c1)N1CCC2(CC1)CCN(c1ccccc1)CC2`, for which the AC50 result is “inactive”.

Take `CC(C)[C@H](Sc1nc(N)nc2nc[nH]c12)C(=O)O`: the activity, negative = inhibition is 22.9% [at 11.4 µM]. In the case of `COc1ccc(NC(=O)N2CCC3(CC2)CCN(C(=O)c2cccc(F)c2)CC3)cc1`, the AC50 result was “inactive”.

Turning to `Cc1ccc(/C=C2\SC(=S)N(CCCC(=O)Nc3ccccn3)C2=O)cc1`, the AC50 was 10 µM (active). Take `O=C(O)c1cc(N=Nc2ccc([N+](=O)[O-])cc2)ccc1O`: the activity, negative = inhibition was -3.05% [at 11.4 µM]. Regarding `CCc1cc2c(nc1CC)CCN(CC/C(C)=N/O[C@@H](C)c1cn([C@H](CO)Cc3ccccc3)nn1)C2`, the activity, negative = inhibition is -17.2% [at 11.4 µM] and -16.8% [at 11.4 µM].

Turning to `c1ccc2c(c1)nnn2CN1CCOCC1`, the activity, negative = inhibition was 22.7% [at 11.4 µM]. In the case of `COc1cc([N+](=O)[O-])ccc1NC(=O)CCCOc1cccc(C)c1`, the AC50 was 3.98 µM (active). Turning to `COc1ccc(CCC(C)Nc2cccc(F)c2)cc1` (configuration not stated), the AC50 is 0.891 µM (active). On the same count and under the same terms, under `O=[N+]([O-])c1ccc(C2=Nn3c(nnc3-c3ccc(Cl)cc3)SC2)o1` stands 2.51 µM (active). For the compound `COc1ccc(-n2c(=O)c(C)nc3cncnc32)cc1`, the AC50 result was “inactive”. In the case of `COc1cccc(/C=N/n2c(=S)n(C)c3cc(C)c(C)cc32)c1OC`, the AC50 was 2.24 µM (active). With `COc1ccccc1N1CCN(Cc2cc(=O)n3ccsc3n2)CC1`, the concentration at half-maximal activity (AC50) was 17.8 µM (active). Take `CC(=O)Nc1ccc(-c2cc(C(=O)O)c3cc4ccccc4cc3n2)cc1`: the activity, negative = inhibition is 9.44% [at 11.4 µM]. Turning to `CCOC(=O)c1cnn(-c2ccc(C(C)C)cc2)c1NC(=O)C1CCC1`, the AC50 is 10 µM (active). For `Cc1ccc2c(c1)N(CC(=O)NCc1cccs1)C(=O)C(C)O2` (configuration not stated), the AC50 was 2.51 µM (active). For the compound `c1cn(-c2ccnc(-c3ccc4c(c3)OCO4)n2)cn1`, the AC50 is 10 µM (active). Still for that read-out and setting: for `COc1ccc2[nH]cc(CCNc3ncncc3-c3ccccc3C(F)(F)F)c2c1` the value was 0.251 µM (active); for `Cc1noc(C)c1-c1nccc(NC2CC2)n1`, 10 µM (active); for `O=C(N/N=C/c1ccc(OCc2ccccc2)cc1)c1cccs1`, 2.51 µM (active). On the same count and under the same terms, under `CC(C)NC(=O)N1CC[C@@]2(CCCN(C(=O)c3cc(C(F)(F)F)cc(C(F)(F)F)c3)C2)C1` stands “inactive”; under `N#CCCn1c(=O)c(-c2cccs2)nc2cnc(Nc3ccccc3)nc21`, “inactive”. Still for that read-out and setting: under `O=C(Oc1ccccc1)N1CCC2(CCCN(c3cccc(-c4ccccc4)c3)C2)CC1` stands “inactive”; under `Cc1ccnc(NC(=O)c2cccc(NC(=O)COc3ccccc3)c2)c1`, 15.8 µM (active).

For `Cc1cccc(CNc2ncncc2-c2cccc(NS(C)(=O)=O)c2)c1`, the AC50 is 6.31 µM (active). As for `O=C(N/N=C/C1C(c2ccccc2)C1(Cl)Cl)c1cccc(Br)c1` (configuration not stated), the AC50 was 7.08 µM (active).

Turning to `Cc1cc(N2CCN(C)CC2)nc2ccc(NC(=O)CCC(=O)NCc3ccco3)cc12`, the AC50 result was “inactive”. Turning to `O=C(Nc1nnc(-c2ccc(Cl)cc2)o1)Nc1ccccc1Cl`, the AC50 result is “inactive”. Still for that read-out and setting: for `Cc1ccccc1NC(=O)CSc1nnc(-c2ccccc2)n1-c1ccccc1` the value was 2.24 µM (active).

Consider `CC(C)=CCC/C(C)=C/CO/N=C1/C[C@@H](O)[C@@H](O)[C@@H]2[C@H]3C(=O)N(c4ccc(F)cc4F)C(=O)[C@@H]3CC[C@H]12`, for which the activity, negative = inhibition is -33.8% [at 11.4 µM]. Consider `COc1ncc2nc(C)c(=O)n(CCc3ccccc3)c2n1`, for which the AC50 is 25.1 µM (active).

Turning to `CCOc1ccc(C(=O)O)cc1OC`, the AC50 entry was “inactive”. With `Cc1cc(C2C(C#N)=C(N)Oc3n[nH]c(C)c32)c(C)s1` (configuration not stated), the AC50 is 11.2 µM (active). Still for that read-out and setting: for `COc1ccc(NC(=O)N2CCCC3(CCN(C(=O)c4cccn4C)CC3)C2)cc1` the value was “inactive”. The same measure, in the same setting: for `CC1CCCC(C)N1C(=O)C1CC(c2ccc(F)cc2)=NO1` (configuration not stated) the value was 17.8 µM (active); for `Cc1[nH]nc(Nc2ccccc2)c1[N+](=O)[O-]`, 14.1 µM (active). As for `CCNC(=O)NC(=O)CSc1nc2ccccc2n1CC(C)C`, the AC50 was 5.62 µM (active). Same read-out and setting: under `COc1ccc(CNc2ncnc3ccc(-c4ccccc4C#N)cc23)c(OC)c1` stands “inactive”. In the case of `O=C(O)CCC(=O)c1ccc2sc3ccccc3c2c1`, the activity, negative = inhibition is 9.52% [at 11.4 µM]. In the case of `CN(C)CC/C=C1\c2ccccc2CSc2ccccc21`, the AC50 entry was “inactive”. On to `O=c1[nH]cc(CS(=O)(=O)Cc2c[nH]c(=O)[nH]c2=O)c(=O)[nH]1`, for which the activity, negative = inhibition is 41% [at 11.4 µM].

With `C=CCNc1sc(C(=O)c2ccc(C)cc2)c(N)c1C#N`, the AC50 is 7.08 µM (active).

`COC(=O)CCCC(=O)O`: the activity, negative = inhibition is 37.5% [at 11.4 µM]. Still for that read-out and setting: for `N[C@@H](Cc1cccc([N+](=O)[O-])c1)C(=O)O` the value was -6.46% [at 11.4 µM]. For the compound `CC1CC(OCC(O)CN2CCN(Cc3ccccc3)CC2)CC(C)(C)C1` (configuration not stated), the AC50 entry was “inactive”. Same read-out and setting: under `COc1ccc(Oc2ncc3nc(CCc4ccccc4)c(=O)n(C)c3n2)cc1` stands 10 µM (active); under `O=C(CSc1nncn1-c1ccccc1)Nc1ccc(N2CCOCC2)cc1`, “inactive”. In the case of `c1cncc(CNCc2cccnc2)c1`, the activity, negative = inhibition is 5.45% [at 11.4 µM].

Turning to `O=C(O)c1ccc(Oc2nc3ccccc3s2)cc1`, the AC50 is 3.98 µM (active).

As to `CNC(=O)[C@@H]1O[C@@H](n2cnc3c(NCc4cccc(I)c4)ncnc32)[C@H](O)[C@@H]1O`, the AC50 entry is “inactive”. The same measure, in the same setting: for `c1ccc2c(N3CCOCC3)nc(-c3ccoc3)nc2c1` the value was “inactive”.
